Screening data (PubChem)
Pf growth 96h – P. falciparum growth inhibition at 96 hours; P. falciparum luciferase reporter growth, 96 h; Potency, µM (titrated, usually from 28.7 µM), for inactives: at the highest dose activity change, negative = inhibition, hits mostly inhibitors; 320,000 compounds, 6.9% hits; note: % is set by controls: 0 for no effect and ±100 for the full control effect
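Parasite growth measured via integrated firefly luciferase reporter in P. falciparum. Infected erythrocytes at 2% hematocrit, 0.05% parasitemia final were treated 96 hours at 37 C under 5% CO2, and luminescence was read.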
AMA1-RON2 inh – AMA1-RON2 (P. falciparum) interaction inhibition; AlphaScreen AMA1-biotinylated RON2 peptide binding; Potency, µM (doses to about 58.2 µM), inactives show at the highest dose activity change, negative = inhibition, usual class: inhibitors; 360,000 compounds, 0.2% hits;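 note: 0% = vehicle wells and -100% = peptide control; nearly all actives have a fitted effect of over 45% in size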
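AMA1 (3D7) with his tag at 25 nM final met compounds first, then biotinylated RON2 peptide at 25 nM; detection used donor plus acceptor beads, 10 µg/mL apiece, read by AlphaScreen after 30 min at room temperature.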
Pf growth 48h – P. falciparum growth inhibition at 48 hours (one generation). P. falciparum luciferase growth in erythrocytes, 48 h. Potency, µM (highest dose often 28.7 µM), without a hit: top-dose activity change, negative = inhibition, hits mostly inhibitors. 310,000 compounds, 5.9% hits. AID 504832; note: % is set by controls: 0 for no effect and ±100 for the full control effect
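Luciferase-expressing parasites in RBCs, 2% Hct / 0.1% parasitemia final; RPMI 1640 + 0.5% Albumax; 37 C, 5% CO2, one generation; luminescence read-out, lower signal = inhibition.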
NS1 inh – inhibitors of influenza NS1 protein function | Potency, µM (series often up to 46.1 µM), without a hit: at the highest dose activity, positive = more growth | 270,000 compounds, 0.4% hits | AID 2326; calls by dose curve; note: actives are rising curves; nearly all actives have a fitted effect of over 50% in size
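OD600 was taken as the measure of yeast growth restored by compound in an NS1-expressing S. cerevisiae strain. Cells had been washed out of glucose medium and diluted 1:100 into galactose -URA medium, pH 6.0.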
HCV inhibitor – inhibitors of hepatitis C virus infection. Huh7.5.1 HCVcc-Cre infection, luciferase reporter, 44 h. Potency, µM (series often up to 41.8 µM), without a hit: at the top dose activity change, negative = inhibition, actives largely listed as inhibitors. AID 651820. 340,000 compounds, 3.4% hits; note: % is set by controls: 0 for no effect and ±100 for the full control effect
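Cells seeded at 1,000/well and cultured 4 h, then compounds added followed by HCVcc-Cre virus (~0.5 moi). After 44 h further culture, luciferase substrate was added, plates held 15 min at room temperature, and luminescence read for 15 sec.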
SARS PLpro yeast – inhibitors of SARS-CoV papain-like protease in yeast | S. cerevisiae expressing SARS-CoV PLpro, growth rescue | Potency, µM (top dose mostly 32.9 µM), inactives show at the top dose activity, positive = growth rescue, actives largely listed as activators | 330,000 compounds, 0.19% hits | AID 485353; calls by dose curve; note: 0% is about no effect; nearly all actives have a fitted effect of over 55% in size
* hit, by the source's call; ? = inconclusive; . = not tested or not shown; [ ] = another dose, or the depositor's remark. Rows were chosen to be rich in hits. Some 12% of all compounds tested hit in one or more screens of this group. Unless noted, calls come from the whole dose curve; as a rule, active = well fitted curve in the direction sought with a large enough effect; inconclusive = small, poorly fitted or top-dose-only effect, or another doubt; inactive = no such curve, though single readings can be large; an effect the other way counts as inactive or inconclusive. Potency is the fitted concentration of half-maximal effect.

SMILES	Pf growth 96h	AMA1-RON2 inh	Pf growth 48h	NS1 inh	HCV inhibitor	SARS PLpro yeast
Cc1cccc2cc(C#N)c(NCc3ccccc3)nc12	9.5%	29.0%	?	.	?	-17.4%
Cc1cc(C)n(-c2ccc(C(=O)Nc3ccc(S(=O)(=O)NCc4ccco4)cc3)cc2)n1	29.5%	-18.6%	13.1µM*	-2.2%	3.55µM*	5.2%
COc1ccc(OCCCC(=O)Nc2nccs2)cc1	?	-2.8%	?	-5.9%	-13.2%	-0.1%
COc1cc(O)c(C(CC(=O)N2CCCCC2)c2ccc3c(c2)OCO3)c(OC)c1 (configuration not stated)	-12.1%	-1.0%	9.2%	-3.6%	-11.0%	0.5%
COC(=O)c1cn(-c2ccccc2)nc1-c1ccc(OC)cc1	-8.9%	12.2%	-13.7%	.	12.6µM*	0.3%
CCOC(=O)C1(CCCc2ccccc2)CCN(C(=O)c2cc(C)nn2CC)CC1	?	-5.4%	?	-6.5%	?	0.2%
CCC(C)[C@H](N)c1cn([C@@H](Cc2ccc(O)cc2)C(=O)N2CCNCC2)nn1 (some centres not stated)	74.6%	1.4%	25.5%	-0.7%	-5.2%	1.8%
OC(CCN1CCC2CCC(C2)C1)c1ccc(Br)cc1 (configuration not stated)	.	1.6%	.	.	31.6µM*	.
Oc1[nH]c2c(Cl)cc(Cl)cc2c1N=NC(=S)NCC1CCCO1 (configuration not stated)	6.57µM*	51.1%	1.85µM*	23.8%	?	8.8%
O=C(NCc1ccc(Cl)cc1)C1CCN(C(=O)Cc2ccccc2)CC1	11.7µM*	-7.1%	15.3%	-1.6%	0.0%	?
CCCC[C@]12Cc3cc(C#N)ccc3C(O1)c1c(c3cc(F)ccc3oc1=O)O2	1.35µM*	.	-13.6%[5.75 µM]	17.9%	.	3.4%[6.58 µM]
COc1ccccc1CC(=O)Nc1cc(S(=O)(=O)N2CCOCC2)ccc1N1CCOCC1	?	-8.1%	?	.	1.3%	-0.6%
Cn1nnnc1Sc1ncnc2scc(-c3cccc(S(C)(=O)=O)c3)c12	?	.	10.4µM*	.	.	-5.4%
CCCN1CCC(=O)N([C@H](CN=[N+]=[N-])CC(C)C)CC1	4.65µM*	14.3%	?	14.8%	20.2%	-5.2%
N/C(Cc1ccc(Cl)cc1)=N\OC(=O)c1ccc2ccccc2c1	10.4µM*	4.9%	?	-60.0%	31.6µM*	-23.4%
Cc1ccc(N(C(=O)c2cnccn2)C(C(=O)NC2CCCCC2)c2ccc(O)cc2)cc1 (configuration not stated)	-23.8%	-6.0%	?	-6.0%	-2.4%	-0.3%
Cc1ccc(C2=CC(=O)C[C@H](c3ccc(Cl)cc3)C2)cc1	-0.1%	4.1%	-7.9%	.	-9.4%	-1.6%
C=CCn1c(N)c(C(=O)OC(C)CC)c2nc3ccccc3nc21 (configuration not stated)	.	29.1%	10.4µM*	-20.4%	?	-6.5%
O=C(NCc1ccccc1)c1c[nH]c2ccc(S(=O)(=O)Nc3ccc4c(c3)OCCO4)cc2c1=O	14.7µM*	-9.9%	?	5.4%	-19.6%	-0.1%
Cc1nc(C(F)(F)F)c(C(=O)N/N=C(\N)c2ccccn2)s1	?	-52.1%	?	.	12.6µM*	-1.9%
CC(C)=C[C@@H]1C[C@H](C)[C@H]2CC[C@H](C)c3c(O)c(O)c(C)c1c32	10.4µM*	-8.9%	3.7µM*	.	?	1.7%
C/C(=C\c1csc(C)n1)[C@@H]1C[C@@H]2O[C@]2(C)CCC[C@H](C)[C@H](O)[C@@H](C)C(=O)C(C)(C)[C@@H](O)CC(=O)O1	?	.	0.0013µM*	.	.	.
COc1ccc(/C=N/NC(=O)c2cccnc2)cc1CN1CCN(c2ccc(F)cc2)CC1	0.0%	12.7%	-27.8%	.	-0.4%	0.0%
CC1CN(C(=O)CNC(=O)COc2ccccc2)CC(C)O1 (configuration not stated)	.	2.7%	.	.	16.9%	-9.8%
COc1ccc([C@H]2CC(=O)C=C(c3cccc(CO)c3)C2)cc1OC	?	-2.1%	?	.	-20.6%	-10.1%
SMILES	Pf growth 96h	AMA1-RON2 inh	Pf growth 48h	NS1 inh	HCV inhibitor	SARS PLpro yeast
Cc1cccc(N2CCN(C(=O)c3ccc(NS(=O)(=O)c4ccc5[nH]c(=O)[nH]c5c4)cc3)CC2)c1C	8.28µM*	5.3%	?	?	-16.3%	2.1%
C=CCSc1nc(N2CCOCC2)c2c(c1C#N)CC(C)(C)N(C)C2	?	4.4%	?	-1.6%	-24.5%	-0.3%
COc1ccc(Nc2nc3[nH]c(=O)cc(O)c3s2)cc1	?	-0.9%	?	.	4.3%	-0.8%
OCCC1CN(CCCc2ccccc2)CCN1CCc1ccccc1 (configuration not stated)	10.4µM*	0.0%	?	9.2%	-14.4%	-1.4%
O=[N+]([O-])c1ccc(Cl)c(S(=O)(=O)N2CCCCCC2)c1	10.4µM*	-5.6%	-19.3%	-18.9%	12.4%	-8.1%
C[C@H](O)[C@@H]1CN2CCc3c([nH]c4ccccc34)[C@@H]2C[C@@H]1N(C)C(=S)Nc1ccc(C#N)cc1	.	2.4%	.	.	.	.
CNC(=O)C(N)CSC(C)C1=C(C)c2cc3[n-]c(cc4nc(cc5[n-]c(cc1n2)c(C)c5CCC(=O)O)C(CCC(=O)O)=C4C)c(C)c3C(C)SCC(N)C(=O)NC.[Fe+2] (configuration not stated)	?	.	-41.3%	.	.	.
CCCCCC(=O)Nc1ccc(N2CCN(C(=O)CCC)CC2)cc1	14.4%	-4.8%	-13.5%	-9.4%	-0.1%	1.9%
O=C1Cc2cc(NS(=O)(=O)c3ccc(Cl)cc3)cc3c2N1CCC3	62.3%	-11.9%	-5.0%	.	-11.4%	-0.7%
O=C(CN1CCCCCC1)Nc1cc(C(F)(F)F)ccc1Cl	0.0%	-11.0%	6.4%	.	-2.6%	-1.9%
COc1cc(C2Nc3cc(C)c(C)cc3NC3=C2C(=O)CC(C)(C)C3)ccc1OC(C)=O (configuration not stated)	?	3.4%	4.8%	21.4%	25.5%	-1.2%
O=C(c1ccco1)N1CCN(C(=O)C2CC(=O)N(c3ccccc3)C2)CC1 (configuration not stated)	?	4.6%	11.2%	-0.3%	12.1%	0.5%
COC(=O)c1ccc(OCCN2CCCCCC2)cc1	-4.8%	?	-10.2%	.	28.3%	-1.4%
COCCn1c(SCC(=O)NC(=O)NC2CCCC2)nc2ccccc2c1=O	?	0.0%	?	.	-28.1%	-1.0%
CC1CCN(CCCNC(=O)c2coc3nc4ccccc4nc23)CC1	38.2%	10.7%	?	2.4%	27.2%	4.5%
Cc1cccc2sc(N(CCCN(C)C)C(=O)CCc3ccccc3)nc12	1.85µM*	?	?	0.3%	10µM*	-25.3%
CCOC(=O)c1c(C)oc2c1c(C=NCc1ccccn1)c(O)c1ccccc12	?	47.3%	2.08µM*	-40.9%	4.47µM*	-12.9%
O=C(Nc1ccccc1OC(F)F)c1ccc(-n2cncn2)c([N+](=O)[O-])c1	-3.3%	-2.6%	?	.	-22.7%	-0.5%
COc1cc(/C=C/C(=O)OCC(=O)NCCN2C(=O)CSC2=O)ccc1OCC#N	10.4µM*	7.4%	?	.	19.2%	-1.3%
CCn1c(=O)n(CC)c2cc(N3CCCC3)c(NC(=O)c3ccccc3OC)cc21	-2.0%	-21.1%	?	-11.8%	?	-25.0%
COCCNC(=S)N/N=C(\C)c1ccccc1F	9.28µM*	18.8%	?	.	-7.1%	2.5%
CCNc1nc(NCC)n2c(SCC(=O)Nc3cccc(F)c3)nnc2n1	-22.8%	11.3%	?	.	-7.3%	-7.1%
